Source: PubChem BioAssay

Target: E3 ubiquitin-protein ligase XIAP (Homo sapiens) (UniProt P98170)
Assay: small molecules binding XIAP protein – biophysical, small-molecule microarray, fluorescence 635 nm, primary screen (AID 1181);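 also: score merges 667 nm emission and signal to noise over triplicate slides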
Settings: higher = more signal

Chain of E3 ubiquitin-protein ligase XIAP (Homo sapiens) (P98170 whole entry, looked up): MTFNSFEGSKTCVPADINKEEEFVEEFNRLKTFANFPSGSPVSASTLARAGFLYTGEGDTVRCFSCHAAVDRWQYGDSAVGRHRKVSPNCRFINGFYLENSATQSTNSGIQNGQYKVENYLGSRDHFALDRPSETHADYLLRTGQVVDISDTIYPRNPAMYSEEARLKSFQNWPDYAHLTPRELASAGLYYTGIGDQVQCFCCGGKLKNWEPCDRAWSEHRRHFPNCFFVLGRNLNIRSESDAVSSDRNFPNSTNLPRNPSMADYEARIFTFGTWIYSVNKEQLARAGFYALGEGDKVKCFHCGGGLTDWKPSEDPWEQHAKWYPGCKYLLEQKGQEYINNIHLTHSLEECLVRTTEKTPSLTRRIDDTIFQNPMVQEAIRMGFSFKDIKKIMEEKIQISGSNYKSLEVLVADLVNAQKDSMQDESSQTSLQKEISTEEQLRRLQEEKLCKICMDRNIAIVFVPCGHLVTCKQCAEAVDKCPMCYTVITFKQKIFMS

Compared with `COC(=O)[C@@]1(Cc2ccc(F)cc2)[C@H]2c3cc(C(=O)N(C)C)n(CCN4CCOCC4)c3C[C@H]2CN1C(=O)c1ccccc1`, `COc1ccc([Si](C)(C)[C@H]2[C@H](CCn3cc([C@H](O)c4ccccc4)nn3)O[C@@]3(C(=O)N(C)c4c(Br)cc(C)cc43)[C@@H]2C)cc1` is lower in composite z-score: 0.138 for the first, 0.0512 for the second.

Going from `C[N+](C)(C)CCCCCCNC(=O)[C@@H]1C[C@@H]2C(=O)N[C@@H](Cc3ccccc3)C(=O)N2[C@@H]1c1ccc(O)cc1` to `C=CCOC(=O)[C@H]1[C@@H]2C(=O)O[C@@H](c3ccccc3)[C@@H](c3ccccc3)N2[C@@H](c2ccc(OCCOC(=O)[C@H]3C[C@H]4C(=O)NCC(=O)N4[C@H]3c3ccc(O)cc3)cc2)[C@]12C(=O)Nc1ccc(I)cc12`, the composite z-score rises from -0.0882 to -0.0351.

Going from `CO[C@H]1O[C@H](CO)[C@@H](OC(=O)Nc2ccc(C(F)(F)F)cc2)[C@H](OC(=O)Nc2ccccc2-c2ccccc2)[C@@H]1OC(=O)Nc1ccccc1-c1ccccc1` to `COCCOC(=O)N1C(=O)[C@@]2(c3cc(C#CC4=CCCCC4)ccc31)[C@H](c1ccc(OCCO)cc1)N1[C@H](c3ccccc3)[C@H](c3ccccc3)OC(=O)[C@H]1[C@@H]2C(=O)N1CCCCCCC1`, the composite z-score rises from -0.184 to 0.248.

Going from `C=C(CCCC)/C(=C/C[C@H](OC(C)=O)c1cccc(OCCO)c1)c1cc(C(=O)OC)ccc1OC` to `COCCOC(=O)N1C(=O)[C@@]2(c3cc(C#CC4(O)CCCCCC4)ccc31)[C@H](C(=O)N1CCc3cc(OC)c(OC)cc3C1)[C@H]1C(=O)O[C@H](c3ccccc3)[C@H](c3ccccc3)N1[C@@H]2c1ccc(O)cc1`, the composite z-score falls from -0.0297 to -0.0703.
